# PubChem BioAssay (NCATS)
# Inconclusive results are not listed. Where a call stands in place of a potency, no number is given. Active and inactive are the calls of the source. Unless noted, calls come from the whole dose curve; as a rule, active = well fitted curve in the direction sought with a large enough effect; inconclusive = small, poorly fitted or top-dose-only effect, or another doubt; inactive = no such curve, though single readings can be large; an effect the other way counts as inactive or inconclusive.
# What was measured:
# [1] = biological target: Cytochrome P450 3A4 (Homo sapiens) (UniProt P08684); test: qHTS Assay for Inhibitors and Substrates of Cytochrome P450 3A4 (AID 884); note: nearly all actives have a fitted effect of over 50% in size; note: potency is the fitted concentration of half-maximal effect
# Sequence of Cytochrome P450 3A4 (Homo sapiens) (P08684 whole entry, looked up): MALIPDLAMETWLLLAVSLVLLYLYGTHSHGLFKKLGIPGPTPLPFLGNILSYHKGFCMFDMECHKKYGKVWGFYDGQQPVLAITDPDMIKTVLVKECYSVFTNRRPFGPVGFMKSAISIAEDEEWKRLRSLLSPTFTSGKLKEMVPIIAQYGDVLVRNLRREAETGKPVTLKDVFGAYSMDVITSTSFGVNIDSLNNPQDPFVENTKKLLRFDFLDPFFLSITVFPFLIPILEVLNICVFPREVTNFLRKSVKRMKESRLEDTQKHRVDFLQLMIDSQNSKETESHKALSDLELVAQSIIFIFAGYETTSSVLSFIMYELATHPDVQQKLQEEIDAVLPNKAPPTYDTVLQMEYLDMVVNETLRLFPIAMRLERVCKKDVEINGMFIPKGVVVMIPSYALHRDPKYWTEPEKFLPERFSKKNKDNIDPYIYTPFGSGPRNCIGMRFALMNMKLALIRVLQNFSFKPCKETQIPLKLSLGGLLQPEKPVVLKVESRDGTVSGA
# Outline: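 20 nM human CYP3A4 with 25 uM Luciferin-PPXE (at KM) in 200 mM KPO4, preincubated 10 min with compound; NADPH regeneration started a 60 min RT reaction. Luciferin detected by luminescence, normalized to 57 uM ketoconazole as full inhibition.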
# [2] = Confirmation and Secondary Assay for Modulators of Hemoglobin Beta Chain Splicing at IVS2 654 locus (AID 910);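 note: HeLa cells stably carrying EGFP split by mutant beta-globin IVS2-654 intron; per-well total GFP intensity by laser scanning cytometry after 2-day treatment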
# Outline: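 Readout: per-well total peak green fluorescence (488 nm ex, 500–520 nm em) from objects 5–250 µm, reflecting correct splicing of an EGFP-654 reporter. Compounds were applied for 2 days at 37 °C to overnight-plated HeLa EGFP-654 cells; controls were DMSO and 500 nM IVS2-654 PNA.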
# [3] = Confirmation and Secondary Assay for Modulators of Hemoglobin Beta Chain Splicing at IVS2 705 locus (AID 930);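 note: HeLa cells stably expressing the EGFP-705 splicing reporter; GFP fluorescence per well restored by corrected splicing of the IVS2-705 intron in EGFP; series mostly up to about 46 µM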
# Outline: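 Per-well GFP, captured at 1 x 8 µm resolution with 488 nm excitation, served as the read-out for HeLa EGFP-705 cells incubated 2 days with test compound versus DMSO.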
# [4] = biological target: Cytochrome P450 2C19 (Homo sapiens) (UniProt P33261); test: qHTS Assay for Inhibitors and Substrates of Cytochrome P450 2C19 (AID 899); note: nearly all actives have a fitted effect of over 60% in size; note: potency is the fitted concentration of half-maximal effect
# Sequence of Cytochrome P450 2C19 (Homo sapiens) (P33261 whole entry, looked up): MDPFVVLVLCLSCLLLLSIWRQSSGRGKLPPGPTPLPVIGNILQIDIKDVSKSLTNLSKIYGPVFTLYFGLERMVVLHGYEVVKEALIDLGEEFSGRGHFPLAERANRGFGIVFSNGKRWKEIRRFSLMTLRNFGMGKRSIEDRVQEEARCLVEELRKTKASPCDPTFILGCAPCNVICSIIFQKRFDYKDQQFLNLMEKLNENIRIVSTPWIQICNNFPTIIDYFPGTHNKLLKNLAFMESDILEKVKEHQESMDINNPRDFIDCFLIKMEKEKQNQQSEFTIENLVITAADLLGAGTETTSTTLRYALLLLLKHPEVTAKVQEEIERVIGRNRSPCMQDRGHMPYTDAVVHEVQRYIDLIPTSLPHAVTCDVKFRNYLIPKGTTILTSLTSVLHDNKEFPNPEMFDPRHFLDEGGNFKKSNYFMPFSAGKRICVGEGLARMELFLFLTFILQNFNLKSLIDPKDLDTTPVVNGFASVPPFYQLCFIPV
# Outline: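 Luminescence readout of luciferin formed from 10uM Luciferin-H EGE (KM level) by 5 nM CYP2C19 in 50mM KPO4. 60 min NADPH-driven reaction at 37C after 10 min compound preincubation; data scaled to 57uM ketoconazole inhibition.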
# [5] = Cell Viability - LYMP2-001 (AID 921);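 note: series mostly up to about 92 µM; cells exposed to compound for 24 h at 37 °C; nearly all actives have a fitted effect of over 70% in size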
# Outline: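 qHTS, 1536-well; lymphoblastoid cells, 24 hr compound, 37 C; ATP by CellTiter-Glo, 30 min RT; luminescence; Hill-fit AC50.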
# [6] = MultiTox-Fluor Cytotoxicity Assay - LYMP1-001 - Dead Cells (AID 946);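 note: cells exposed to compound for 16 h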
# Outline: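 AC50 from Hill fit of concentration-response; data normalized to DMSO (basal) and 15 uM tetraoctylammonium bromide (100%). LYMP1-001 lymphoblastoid cells, 2500/well, 16 hr compound at 37 C; dead-cell protease fluorescence, Ex/Em 485/520.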
# [7] = MultiTox-Fluor Cytotoxicity Assay - LYMP1-001 - Live Cells (AID 947)
# [8] = MultiTox-Fluor Cytotoxicity Assay - LYMP1-002 - Live Cells (AID 955);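 note: cells exposed to compound for 16 hours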
# Outline: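 Read-out is live-cell protease activity (cell-permeant GF-AFC substrate, fluorescence Ex/Em=405/510), where a decrease indicates acute toxicity. Human lymphoblastoid cells were treated 16 hours at 37 C in a concentration series, and AC50 values came from standard Hill modelling.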
# [9] = MultiTox-Fluor Cytotoxicity Assay - LYMP1-002 - Dead Cells (AID 960);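 note: cells exposed to compound for 16 h at 37 °C; nearly all actives have a fitted effect of over 60% in size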
# Outline: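 LYMP1-002 cells 2500/well; 5 hr 37 C pre-incubation; compound 16 hr 37 C; MultiTox-Fluor reagent 60 min RT; dead-cell fluor Ex/Em 485/520. Norm. to DMSO (0%) vs 15 uM tetraoctylammonium bromide (100%); Hill AC50.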
# [10] = MultiTox-Fluor Cytotoxicity Assay - LYMP1-003 - Dead Cells (AID 961);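 note: cells exposed to compound for 16 h at 37 °C; nearly all actives have a fitted effect of over 70% in size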
# Outline: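 Human lymphoblastoid LYMP1-003 cells (2500/well) were treated with compounds for 16 hr at 37 C in complete medium. Dead-cell protease release was read by bis-AAF-R110 fluorescence (Ex/Em 485/520). AC50 came from Hill fits, normalized to DMSO and 15 uM tetraoctylammonium bromide.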
# [11] = biological target: Cytochrome P450 3A4 (Homo sapiens) (UniProt P08684); test: qHTS Assay for Activators of Cytochrome P450 3A4 (AID 885); note: nearly all actives have a fitted effect of over 65% in size
# Outline: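 20nM CYP3A4 + 25uM Luciferin-PPXE (=KM), 200mM KPO4; cpd 10 min RT; NADPH regen, 60 min RT; stop w/ detection buffer, 20 min; luminescence. Normalized to 57 uM ketoconazole.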
# [12] = qHTS Assay for Identification of Small Molecule Agonists for Thrombopoietin (TPO) Signaling Pathway (AID 917)
# Outline: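 We measured Glycoprotein IIb promoter–luciferase output in IL-3-starved Ba/F3 murine cells expressing the human TPO receptor after 24 hrs at 37 C with compounds and 26 pM TPO.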
# [13] = biological target: Pyruvate kinase (Leishmania mexicana) (UniProt Q27686); test: qHTS Validation Assay for Inhibitors of Leishmania Mexicana Pyruvate Kinase (AID 945)
# Sequence of Pyruvate kinase (Leishmania mexicana) (Q27686 2-499 E452W): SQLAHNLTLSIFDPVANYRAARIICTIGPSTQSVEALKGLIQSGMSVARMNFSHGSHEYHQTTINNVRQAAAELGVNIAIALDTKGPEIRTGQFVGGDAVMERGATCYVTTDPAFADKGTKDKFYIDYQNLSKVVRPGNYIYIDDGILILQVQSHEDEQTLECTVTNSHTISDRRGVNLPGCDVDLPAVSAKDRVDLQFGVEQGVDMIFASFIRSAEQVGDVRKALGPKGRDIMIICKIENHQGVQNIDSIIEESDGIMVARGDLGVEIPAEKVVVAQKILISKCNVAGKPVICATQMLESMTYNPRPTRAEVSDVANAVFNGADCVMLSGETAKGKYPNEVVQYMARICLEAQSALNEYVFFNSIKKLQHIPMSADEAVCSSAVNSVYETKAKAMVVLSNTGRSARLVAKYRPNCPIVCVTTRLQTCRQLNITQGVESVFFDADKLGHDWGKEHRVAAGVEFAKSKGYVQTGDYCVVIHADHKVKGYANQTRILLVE
# Outline: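 An endpoint luciferase assay: 0.2 nM LmPYK E451W turns over 0.5 mM PEP with 0.1 mM ADP for 1 h at room temperature, pH 7.2, before PKLight addition. Values are normalized to DMSO-only wells.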
# [14] = biological target: Pyruvate kinase PKM (Homo sapiens) (UniProt P14618); test: qHTS Assay for Activators of Human Muscle Pyruvate Kinase (AID 954; active = well fitted curve in the direction sought with a large enough effect, not every such curve was filed as active)
# Sequence of Pyruvate kinase PKM (Homo sapiens) (P14618 whole entry, looked up): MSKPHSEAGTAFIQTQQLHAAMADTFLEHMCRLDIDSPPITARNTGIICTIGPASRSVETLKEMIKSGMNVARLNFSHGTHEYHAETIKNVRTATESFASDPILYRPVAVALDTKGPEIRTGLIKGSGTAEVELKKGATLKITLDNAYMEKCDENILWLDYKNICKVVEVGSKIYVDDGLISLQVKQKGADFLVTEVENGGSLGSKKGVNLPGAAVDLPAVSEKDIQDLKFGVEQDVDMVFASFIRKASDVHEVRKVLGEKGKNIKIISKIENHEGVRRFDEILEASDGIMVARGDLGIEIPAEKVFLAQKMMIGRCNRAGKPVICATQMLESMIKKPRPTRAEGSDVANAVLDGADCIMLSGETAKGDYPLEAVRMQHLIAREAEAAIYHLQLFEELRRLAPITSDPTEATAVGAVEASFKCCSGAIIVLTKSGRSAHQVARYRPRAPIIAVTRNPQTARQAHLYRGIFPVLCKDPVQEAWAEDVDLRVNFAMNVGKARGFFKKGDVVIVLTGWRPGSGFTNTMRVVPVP
# Outline: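 Luminescence from a luciferase ATP-detection/stop reagent reported PKM2 activity. Reactions contained 0.1 nM purified human enzyme, 0.5 mM PEP, 0.1 mM ADP and 7 mM MgCl2 at pH 7.2, run 1 h at RT.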
# [15] = biological target: Cytochrome P450 2D6 (Homo sapiens) (UniProt P10635); test: qHTS Assay for Inhibitors and Substrates of Cytochrome P450 2D6 (AID 891); note: potency is the fitted concentration of half-maximal effect; nearly all actives have a fitted effect of over 60% in size
# Sequence of Cytochrome P450 2D6 (Homo sapiens) (P10635 whole entry, looked up): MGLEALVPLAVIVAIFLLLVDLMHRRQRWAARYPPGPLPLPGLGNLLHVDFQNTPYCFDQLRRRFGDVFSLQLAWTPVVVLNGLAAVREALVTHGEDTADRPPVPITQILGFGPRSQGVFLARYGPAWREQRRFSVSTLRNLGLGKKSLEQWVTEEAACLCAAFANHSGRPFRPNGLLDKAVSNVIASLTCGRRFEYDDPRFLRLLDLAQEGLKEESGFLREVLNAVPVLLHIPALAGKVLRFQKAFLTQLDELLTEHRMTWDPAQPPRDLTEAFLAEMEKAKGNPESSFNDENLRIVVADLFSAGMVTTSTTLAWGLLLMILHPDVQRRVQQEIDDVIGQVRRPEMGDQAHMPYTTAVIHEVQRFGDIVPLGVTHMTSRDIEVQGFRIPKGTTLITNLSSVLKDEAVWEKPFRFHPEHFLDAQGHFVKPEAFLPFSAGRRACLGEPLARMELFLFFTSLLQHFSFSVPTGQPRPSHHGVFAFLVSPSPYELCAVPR
# Outline: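 Human CYP2D6 (5 nM) with 30 uM Luciferin-ME EGE (at Km) in 100 mM KPO4, compound preincubated 10 min, then NADPH regeneration system for 60 min at room temperature. Luciferin read by luminescence; normalized to 1.43 uM quinidine.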
# [16] = biological target: Muscarinic acetylcholine receptor M1 (Rattus norvegicus) (UniProt P08482); test: qHTS Assay for Antagonists of Acetylcholine Muscarinic M1 Receptor: Kinetic Measurement of Intracellular Calcium Response (AID 943);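 note: Fluo-4 calcium signal as peak divided by basal fluorescence over 4 min; series mostly up to about 35 µM; nearly all actives have a fitted effect of over 75% in size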
# Sequence of Muscarinic acetylcholine receptor M1 (Rattus norvegicus) (P08482 whole entry, looked up): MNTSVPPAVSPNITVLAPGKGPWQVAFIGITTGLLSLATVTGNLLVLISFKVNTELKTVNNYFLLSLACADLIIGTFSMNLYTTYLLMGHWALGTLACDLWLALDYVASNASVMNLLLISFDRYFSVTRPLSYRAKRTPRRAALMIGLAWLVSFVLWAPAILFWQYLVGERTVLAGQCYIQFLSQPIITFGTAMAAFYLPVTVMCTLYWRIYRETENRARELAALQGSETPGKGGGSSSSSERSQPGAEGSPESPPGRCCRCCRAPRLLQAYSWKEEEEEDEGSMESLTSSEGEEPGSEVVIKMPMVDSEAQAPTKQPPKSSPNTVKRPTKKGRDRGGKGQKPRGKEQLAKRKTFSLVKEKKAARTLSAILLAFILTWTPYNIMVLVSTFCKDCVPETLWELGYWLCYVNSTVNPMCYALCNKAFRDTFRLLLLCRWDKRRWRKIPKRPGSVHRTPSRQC
# Outline: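 Rat M1-CHO cells, 2000/well, overnight → Fluo-4 no-wash dye with probenecid, 1 h 37C → compound 10 min, room temp → basal read 6 s → carbachol EC80 (100 nM) → 4 min kinetic read; peak/basal.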
# [17] = biological target: Muscarinic acetylcholine receptor M1 (Rattus norvegicus) (UniProt P08482); test: qHTS Assay for Antagonists of Acetylcholine Muscarinic M1 Receptor: Measurement of IP-One Response (AID 944); note: nearly all actives have a fitted effect of over 75% in size
# Outline: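 M1-CHO (rat), 2000 cells/well, overnight recovery; cpd 10 min; carbachol EC80 (200 nM), 30 min, HEPES buffer + 50 mM LiCl pH 7.4; IP-One HTRF, Ex 337, Em 620/665 nm.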
smiles,measurement,setting,value
O=C1NS(=O)(=O)c2ccccc21,Potency,[1],inactive
same,outcome,[2],inactive
same,Potency,[3],inactive
O=C(O)c1ccccc1O,Potency,[1],inactive
same,outcome,[2],inactive
same,Potency,[3],inactive
Cc1ccc(C(C)C)cc2c(C)ccc1-2,Potency,[1],inactive
same,outcome,[2],inactive
same,Potency,[3],inactive
CCn1cc(C(=O)O)c(=O)c2cnc(N3CCNCC3)nc21,Potency,[1],inactive
same,outcome,[2],inactive
same,Potency,[3],inactive
CCCCOC(=O)c1ccc(O)cc1,Potency,[1],inactive
same,Potency,[4],6.31 µM (active)
same,outcome,[5],inactive
same,Potency,[6],inactive
same,Potency,[7],inactive
same,outcome,[8],inactive
same,outcome,[9],inactive
same,Potency,[10],inactive
CN(C)CCC=C1c2ccccc2CCc2ccccc21,Potency,[1],inactive
same,outcome,[11],inactive
same,outcome,[2],inactive
same,outcome,[12],inactive
same,Potency,[3],inactive
same,outcome,[13],inactive
same,Potency,[7],inactive
same,outcome,[14],inactive
same,outcome,[8],inactive
O=C(CCCN1CCN(c2ccccn2)CC1)c1ccc(F)cc1,Potency,[1],inactive
same,outcome,[2],inactive
same,Potency,[3],inactive
CC12CCC(CC1)C(C)(C)O2,Potency,[1],inactive
same,outcome,[2],inactive
same,outcome,[5],inactive
same,Potency,[3],inactive
same,Potency,[6],inactive
same,Potency,[7],inactive
same,outcome,[8],inactive
same,outcome,[9],inactive
same,Potency,[10],inactive
CC1(C)OC(=O)NC1=O,Potency,[1],inactive
same,outcome,[2],inactive
same,Potency,[3],inactive
c1ccc2c(CC3=NCCN3)cccc2c1,Potency,[1],inactive
same,Potency,[15],7.94 µM (active)
same,outcome,[2],inactive
same,Potency,[3],inactive
CN(C)CCCN1c2ccccc2CCc2ccccc21,Potency,[1],inactive
same,outcome,[1],inactive
same,outcome,[11],inactive
same,outcome,[4],inactive
same,outcome,[12],inactive
same,outcome,[13],inactive
same,outcome,[14],inactive
Nc1ccc(S(=O)(=O)NC(=O)c2ccccc2)cc1,Potency,[1],inactive
same,outcome,[2],inactive
same,Potency,[3],inactive
OC[C@H]1O[C@@H](O[C@@H]2[C@@H](CO)O[C@](O)(CO)[C@H]2O)[C@H](O)[C@@H](O)[C@H]1O,Potency,[1],inactive
CCCCCCCCCCCCCCCCCCOCC(O)CO (configuration not stated),Potency,[1],inactive
same,outcome,[2],inactive
same,Potency,[3],inactive
O=c1cc(CO)occ1O,Potency,[1],inactive
same,Potency,[4],inactive
C=Cc1c(C)c2cc3[nH]c(cc4nc(cc5nc(cc1[nH]2)C(C)=C5CCC(=O)O)C(CCC(=O)O)=C4C)c(C)c3C=C,Potency,[1],inactive
same,Potency,[4],inactive
same,outcome,[2],inactive
same,outcome,[12],inactive
same,Potency,[3],inactive
same,Potency,[16],inactive
same,Potency,[17],inactive
same,outcome,[13],inactive
same,outcome,[14],inactive
NC(=O)NC(=O)Cc1ccccc1,Potency,[1],inactive
same,outcome,[2],inactive
same,Potency,[3],inactive
Cc1cc(CC(=O)O)n(C)c1C(=O)c1ccc(Cl)cc1,Potency,[1],inactive
same,outcome,[2],inactive
same,outcome,[5],inactive
same,Potency,[3],inactive
same,Potency,[6],inactive
same,Potency,[7],inactive
same,outcome,[8],inactive
same,outcome,[9],inactive
same,Potency,[10],inactive
CN(C)CCOC(C)(c1ccccc1)c1ccccn1 (configuration not stated),Potency,[1],inactive
same,outcome,[2],inactive
same,Potency,[3],inactive
CN(C)CC[C@@H](c1ccc(Cl)cc1)c1ccccn1,Potency,[1],inactive
same,outcome,[2],inactive
same,Potency,[3],inactive
O=C(Oc1ccccc1C(=O)O)c1ccccc1O,Potency,[1],inactive
same,outcome,[2],inactive
same,Potency,[3],inactive
NS(=O)(=O)c1cc2c(cc1Cl)NC(CSCc1ccccc1)=NS2(=O)=O,Potency,[1],25.1 µM (active)
same,outcome,[11],inactive
same,outcome,[2],inactive
same,Potency,[3],inactive
O=c1cc[nH]c(=S)[nH]1,Potency,[1],inactive
same,outcome,[2],inactive
same,Potency,[3],inactive
CCN(CC)CCNC(=O)c1cc(Cl)c(N)cc1OC,Potency,[1],inactive
same,outcome,[2],inactive
same,outcome,[12],inactive
same,Potency,[3],inactive
same,Potency,[17],inactive
same,outcome,[13],inactive
same,outcome,[14],inactive
CC(COc1ccccc1)NC(C)C(O)c1ccc(O)cc1 (configuration not stated),Potency,[1],inactive
same,outcome,[2],inactive
same,Potency,[3],inactive
Cc1c(Cl)cccc1Nc1ccccc1C(=O)O,Potency,[1],inactive
same,outcome,[2],inactive
same,Potency,[3],inactive
OCC(O)CN1CCN(c2ccccc2)CC1 (configuration not stated),Potency,[1],inactive
same,outcome,[2],inactive
same,Potency,[3],inactive
c1ccc(CN(CC2=NCCN2)c2ccccc2)cc1,Potency,[1],inactive
same,Potency,[15],2.51 µM (active)
same,outcome,[2],inactive
same,Potency,[3],inactive
CN(C)CCN(Cc1ccccc1)c1ccccn1,Potency,[1],inactive
same,outcome,[2],inactive
same,Potency,[3],inactive
Oc1cccc(O)c1,outcome,[11],inactive
same,outcome,[2],inactive
same,outcome,[5],inactive
same,Potency,[3],inactive
same,Potency,[6],inactive
same,outcome,[8],inactive
same,Potency,[10],inactive
CC1=C(CC(=O)O)c2cc(F)ccc2/C1=C\c1ccc(S(C)(=O)=O)cc1,outcome,[11],inactive
same,Potency,[4],inactive
same,outcome,[12],inactive
same,Potency,[17],inactive
same,outcome,[13],inactive
same,outcome,[14],inactive
